From PubChem BioAssay
A number with no mark means an inactive call. For part of these data: Measured potencies and affinities stand elsewhere. The source made the active and inactive calls. Unless noted, the rule behind the calls is not given here.

Experiments:
[1] = antimalarial activity against Dd2 strain (AID 2302;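 active = growth inhibition above 50% at the single 2 µM test dose, taken to imply half-maximal potency below 2 µM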;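 note: 0% = DMSO untreated growth and 100% = chloroquine plus artemisinin killed control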); settings: P. falciparum Dd2 in RBCs, LDH growth readout, 72 h; at 2 µM; active compounds read high
[2] = human hepatoma cell viability loss – ATP luminescence, cytotoxicity control for P. falciparum antimalarial project, primary screen (AID 2303;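 active = inhibition above 50%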;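 note: 0% = DMSO wells and 100% = digitonin-killed cells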); settings: HepG2 viability, 24-48 h, at 10 µM, active compounds read high
[3] = molecular target: L-lactate dehydrogenase (Plasmodium falciparum (isolate CDC / Honduras)) (UniProt Q27743); assay: PfLDH activity inhibition – cell lysate, 3D7 strain, counter-screen for P. falciparum growth inhibition project (AID 2304);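 note: 0% = vehicle and 100% = reference inhibitor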; settings: P. falciparum 3D7 crude extract, LDH APAD/NBT absorbance; at 2 µM; active compounds read high
Chain of L-lactate dehydrogenase (Plasmodium falciparum (isolate CDC / Honduras)) (Q27743 whole entry, looked up): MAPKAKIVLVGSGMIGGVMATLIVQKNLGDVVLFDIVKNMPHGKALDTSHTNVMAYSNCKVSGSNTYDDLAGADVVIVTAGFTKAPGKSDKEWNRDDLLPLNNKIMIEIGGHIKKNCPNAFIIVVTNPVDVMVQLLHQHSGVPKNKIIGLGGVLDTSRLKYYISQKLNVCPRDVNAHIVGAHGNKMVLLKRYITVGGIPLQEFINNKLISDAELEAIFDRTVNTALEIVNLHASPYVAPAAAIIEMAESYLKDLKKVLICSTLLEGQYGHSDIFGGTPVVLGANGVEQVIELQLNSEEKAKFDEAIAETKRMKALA

[4] = inhibition of 3D7 malaria parasite growth – strain 3D7 (AID 2306);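 note: 0% = DMSO wells and 100% = chloroquine plus artemisinin control wells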; settings: P. falciparum 3D7 erythrocytic growth, LDH absorbance, 72 h; at 2 µM; active compounds read high
[5] = molecular target: Calcium-dependent protein kinase 1 (Plasmodium falciparum (isolate 3D7)) (UniProt P62344); assay: PfCDPK1 kinase inhibitors, biochemical, TCAMS library (AID 1159585; cut-off not given, nearly all actives have IC50 up to about 0.98 µM;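 note: inhibitors leave more ATP so luminescence rises with inhibition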); settings: recombinant PfCDPK1, Kinase-Glo ATP depletion luminescence
Chain of Calcium-dependent protein kinase 1 (Plasmodium falciparum (isolate 3D7)) (P62344 whole entry, looked up): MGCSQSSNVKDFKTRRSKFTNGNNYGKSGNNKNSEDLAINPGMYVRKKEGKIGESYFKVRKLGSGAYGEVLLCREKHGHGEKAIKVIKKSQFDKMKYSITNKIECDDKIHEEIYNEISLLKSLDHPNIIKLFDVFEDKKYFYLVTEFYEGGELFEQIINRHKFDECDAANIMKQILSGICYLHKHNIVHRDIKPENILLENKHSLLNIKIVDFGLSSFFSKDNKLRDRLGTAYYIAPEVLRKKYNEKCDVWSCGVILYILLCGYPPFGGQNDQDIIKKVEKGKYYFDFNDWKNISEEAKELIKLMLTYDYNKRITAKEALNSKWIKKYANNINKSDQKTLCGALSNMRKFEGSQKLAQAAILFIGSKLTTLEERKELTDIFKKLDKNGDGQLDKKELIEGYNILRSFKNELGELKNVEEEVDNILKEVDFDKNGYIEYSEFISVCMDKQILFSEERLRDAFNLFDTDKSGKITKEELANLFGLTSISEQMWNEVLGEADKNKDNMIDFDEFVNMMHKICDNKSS

[6] = molecular target: Plasmodium falciparum protein kinase 6 (PK6, PF3D7_1337100) (UniProt Q8IDW1); assay: PfPK6 kinase inhibitors, biochemical, TCAMS library (AID 1159586); settings: recombinant PfPK6, Kinase-Glo ATP depletion luminescence
Chain of Plasmodium falciparum protein kinase 6 (PK6, PF3D7_1337100) (Q8IDW1 1-305): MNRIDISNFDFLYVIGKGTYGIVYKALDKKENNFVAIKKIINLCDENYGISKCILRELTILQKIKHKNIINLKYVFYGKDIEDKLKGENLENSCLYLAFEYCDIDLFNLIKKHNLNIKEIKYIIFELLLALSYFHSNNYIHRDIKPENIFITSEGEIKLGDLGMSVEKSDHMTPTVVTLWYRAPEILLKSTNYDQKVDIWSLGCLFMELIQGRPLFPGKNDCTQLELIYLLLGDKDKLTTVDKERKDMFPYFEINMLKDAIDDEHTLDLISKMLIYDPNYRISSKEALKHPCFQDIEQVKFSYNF

[7] = molecular target: Protein kinase 7 (PK7), Plasmodium falciparum 3D7 (PF3D7_0213400) (UniProt Q7YTF7); assay: inhibition of Plasmodium PK7 catalytic activity – biochemical, TCAMS antimalarial set, Kinase-Glo luminescence (AID 1159587); settings: recombinant PfPK7, Kinase-Glo ATP depletion luminescence
Chain of Protein kinase 7 (PK7), Plasmodium falciparum 3D7 (PF3D7_0213400) (Q7YTF7 1-343): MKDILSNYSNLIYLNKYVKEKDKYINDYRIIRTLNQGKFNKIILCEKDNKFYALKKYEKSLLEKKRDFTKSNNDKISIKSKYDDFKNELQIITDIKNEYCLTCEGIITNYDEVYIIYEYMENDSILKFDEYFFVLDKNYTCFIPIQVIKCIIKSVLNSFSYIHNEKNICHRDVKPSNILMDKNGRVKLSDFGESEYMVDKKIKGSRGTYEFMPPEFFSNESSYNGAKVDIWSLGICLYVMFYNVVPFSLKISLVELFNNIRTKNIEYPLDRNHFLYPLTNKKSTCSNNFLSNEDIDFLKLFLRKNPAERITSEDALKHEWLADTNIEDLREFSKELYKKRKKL

[8] = molecular target: Calcium-dependent protein kinase 4 (Plasmodium falciparum (isolate 3D7)) (UniProt Q8IBS5); assay: PfCDPK4 kinase inhibitors, biochemical, TCAMS library (AID 1159588; cut-off not given, nearly all actives have IC50 up to about 0.91 µM); settings: recombinant PfCDPK4, Kinase-Glo ATP depletion luminescence
Chain of Calcium-dependent protein kinase 4 (Plasmodium falciparum (isolate 3D7)) (Q8IBS5 whole entry, looked up): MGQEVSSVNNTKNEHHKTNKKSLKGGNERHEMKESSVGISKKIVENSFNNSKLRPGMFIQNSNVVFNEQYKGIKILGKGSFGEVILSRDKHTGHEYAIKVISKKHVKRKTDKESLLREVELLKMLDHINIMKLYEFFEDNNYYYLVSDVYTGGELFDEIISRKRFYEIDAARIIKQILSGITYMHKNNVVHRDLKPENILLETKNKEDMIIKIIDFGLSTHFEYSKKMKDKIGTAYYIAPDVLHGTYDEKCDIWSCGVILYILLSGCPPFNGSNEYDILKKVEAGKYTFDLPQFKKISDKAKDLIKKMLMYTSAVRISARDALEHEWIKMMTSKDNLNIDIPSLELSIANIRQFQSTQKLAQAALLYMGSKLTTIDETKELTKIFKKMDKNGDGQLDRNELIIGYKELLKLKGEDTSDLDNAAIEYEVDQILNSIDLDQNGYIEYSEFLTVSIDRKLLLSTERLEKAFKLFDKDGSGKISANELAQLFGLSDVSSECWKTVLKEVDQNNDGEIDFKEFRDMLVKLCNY

SMILES	growth inhibition [1]	inhibition [2]	inhibition [3] [%]	growth inhibition [4]	outcome [5]	outcome [6]	outcome [7]	outcome [8]
O=c1cc(NCC2(CNCc3cn(Cc4ccccc4)c4ccccc34)CCCCC2)[nH]c2ccccc12	56% (active)	27%	1	100% (active)	inactive	inactive	inactive	inactive
CC(=O)Oc1c(C(=O)C2CCC(C(C)(C)C)CC2)c(OC(C)=O)c2ccccc2c1OC(C)=O (configuration not stated)	96% (active)	9%	2	96% (active)	inactive	inactive	inactive	inactive
FC(F)(F)Oc1ccc(-c2cnc3ccc(NCc4ccncc4)nn23)cc1	54% (active)	19%	-3	97% (active)	inactive	inactive	inactive	inactive
COc1ccc(-c2ccc(NC(=O)c3cccc(C#N)c3)cc2)cc1CN1CCNCC1	47%	30%	8	101% (active)	inactive	inactive	inactive	inactive
CC(C)CC(C)NC(=O)C1Cc2c([nH]c3cc(Cl)ccc23)C2(CCN(CCc3ccccc3)CC2)N1 (configuration not stated)	65% (active)	15%	-1	95% (active)	inactive	inactive	inactive	inactive
Oc1ccc(CCNCCCCCCNCCc2ccc(Cl)c(Cl)c2)cc1O	2%	21%	-1	101% (active)	inactive	inactive	inactive	inactive
Fc1ccc2nc(-c3cccc(-c4ccc(CNCc5cnn(-c6ccccc6)n5)cc4)c3)[nH]c2c1	22%	18%	-3	98% (active)	inactive	inactive	inactive	inactive
CCOC(=O)N(C)/N=C/[C@H](CCc1ccccc1)NC(=O)[C@H](CC(C)C)NC(=O)c1cc2cccc(OC)c2o1	70% (active)	2%	1	86% (active)	inactive	inactive	inactive	inactive
COc1ccc(C(=O)Nc2ccc(-c3ccc([N+](=O)[O-])cc3)cc2)cc1CCCN(C)C	9%	20%	1	98% (active)	inactive	inactive	inactive	inactive
COc1cc2c(cc1OC)C(C(=O)Nc1cc(OC)c(OC)c(OC)c1)C(c1ccc(SC)cc1)N(C)C2=O (configuration not stated)	64% (active)	14%	2	97% (active)	inactive	inactive	inactive	inactive
CCOc1cc(C)ccc1C1CCN(CCCCNC(=O)c2nc(-c3ccc(C(F)(F)F)cc3)[nH]c2C)CC1	98% (active)	30%	-5	100% (active)	inactive	inactive	inactive	inactive
O=C(NCc1cccc2ccccc12)c1ccc(CNC2CCN(Cc3ccccc3)CC2)cc1	88% (active)	15%	5	101% (active)	inactive	inactive	inactive	inactive
COc1ccc(N2CCN(CCCCNC(=O)c3ccc(NC(=O)c4ccc(Cl)cc4)cc3)CC2)c(C)c1	51% (active)	42%	0	100% (active)	inactive	inactive	inactive	inactive
FC(F)(F)c1ccc2nc(-c3cccc(-c4cccc(CNCc5cnn(-c6ccccc6)n5)c4)c3)[nH]c2c1	28%	6%	-5	100% (active)	inactive	inactive	inactive	inactive
CS(=O)(=O)CCNC(=O)c1ccc(-c2cc3c(Nc4ccc5c(cnn5Cc5ccccc5)c4)ncnc3cn2)o1	46%	6%	-1	97% (active)	inactive	inactive	inactive	inactive
CCC(C)c1ccc(NC(=O)C(C)c2ccc([N+](=O)[O-])cc2)cc1 (configuration not stated)	100% (active)	14%	-3	101% (active)	inactive	inactive	inactive	inactive
O=C(Nc1ccc(Cn2ncc(N3CCCNCC3)c(Cl)c2=O)cc1)Nc1cc(C(F)(F)F)cc(C(F)(F)F)c1	29%	25%	3	100% (active)	inactive	inactive	inactive	inactive
C[C@@H](NC(=O)c1nn(-c2ccc(Cl)cc2)c(=O)c2ccccc12)C(C)(C)C	20%	7%	-2	95% (active)	inactive	inactive	inactive	inactive
Cc1ccc(O)cc1Nc1ccnc2cc(-c3ccncc3)ccc12	84% (active)	16%	6	100% (active)	inactive	inactive	inactive	inactive
N#Cc1cccc(C(=O)Nc2cccc(-c3ccc(CN4CCC(O)CC4)cc3)c2)c1	2%	15%	1	86% (active)	inactive	inactive	inactive	inactive

SMILES	growth inhibition [1]	inhibition [2]	inhibition [3] [%]	growth inhibition [4]	outcome [5]	outcome [6]	outcome [7]	outcome [8]
CCN(CC)c1nc(N)c2c(N)nc3c(c2c1C#N)C(=O)CN3Cc1ccccc1	96% (active)	26%	-3	96% (active)	inactive	inactive	inactive	inactive
O=C(CC1CCCC1)N(Cc1ccc(-c2ccc(CNC3Cc4ccccc4C3)cc2)cc1)CC1CCCCN1 (configuration not stated)	86% (active)	41%	-3	88% (active)	inactive	inactive	inactive	inactive
CCCC1N=C(N)N=C(N)N1c1ccc(CC)cc1 (configuration not stated)	4%	11%	1	94% (active)	inactive	inactive	inactive	inactive
COc1cccc(C2CCN(CCCCNC(=O)c3ccc(NC(=O)c4ccc(Cl)cc4)cc3)CC2)c1	40%	18%	-5	99% (active)	inactive	inactive	inactive	inactive
Cc1ccc(Cn2cnc3cc(C(=O)Nc4ccc(-c5cccc(CN(C)C)c5)cc4)ccc3c2=O)o1	39%	22%	4	99% (active)	inactive	inactive	inactive	inactive
N#Cc1ccc(C(=O)Nc2ccc(-c3cccc(CN4CCCC4)c3)cc2)cc1	1%	17%	-1	89% (active)	inactive	inactive	inactive	inactive
O=S(=O)(NCCN1CCCC1)c1cccc(-c2cccc(CNCCc3cccs3)c2)c1	45%	30%	0	102% (active)	inactive	inactive	inactive	inactive
O=C(Nc1ccccc1)Nc1cccc(-c2cc(CNCCc3ccccc3)sc2-c2ccncc2)c1	84% (active)	14%	7	100% (active)	inactive	inactive	inactive	inactive
Cc1cccc(-c2cc3cc(Nc4ccnc5cc(-c6nccs6)ccc45)ccc3[nH]2)c1	100% (active)	0%	1	101% (active)	inactive	inactive	inactive	inactive
O=C(c1ccccc1)N(Cc1ccccc1-c1ccc(CNCCc2ccccc2)cc1)C1CCN(Cc2ccccc2)CC1	69% (active)	95% (active)	-7	95% (active)	inactive	inactive	inactive	inactive
Cc1cccc(CN2CCC(CNC(=O)c3cc4c(-c5ccccc5F)nn(C)c4s3)CC2)c1	15%	18%	-4	85% (active)	inactive	inactive	inactive	inactive
CC(=O)N1N=C(c2[nH]c3ccc(Br)cc3c2C)OC1c1ccccc1 (configuration not stated)	68% (active)	8%	0	86% (active)	inactive	inactive	inactive	inactive
CN(CCN1CCC(c2c[nH]c3ccccc23)CC1)c1ccc(-c2nc3cc(Cl)c(Cl)cc3[nH]2)cc1	101% (active)	22%	-1	101% (active)	inactive	inactive	inactive	inactive
Fc1ccc2[nH]cc(CCNCc3ccc(-c4cccc(-c5nc6ccccc6[nH]5)c4)cc3)c2c1	99% (active)	69% (active)	-3	100% (active)	inactive	inactive	inactive	inactive
CCCCCCCN1CC[C@@H](CCCc2ccnc3ccc(OC)cc23)[C@@H](CNC)C1	95% (active)	25%	-2	101% (active)	inactive	inactive	inactive	inactive
O=[N+]([O-])c1ccccc1C=NNc1ccnc2ccccc12	98% (active)	3%	2	101% (active)	inactive	inactive	inactive	inactive
Cc1nc2ccc3ccc(CNc4ccc(C(=O)N[C@@H](CCC(=O)O)C(=O)O)c(F)c4)cc3c2c(=O)[nH]1	96% (active)	41%	-1	96% (active)	inactive	inactive	inactive	inactive
CCC(C)NC(=O)Nc1ccc(-c2cccc(-c3nc4c(C)cccc4[nH]3)c2)cc1 (configuration not stated)	83% (active)	55% (active)	6	102% (active)	inactive	inactive	inactive	inactive
COc1ccccc1NC(=O)Nc1cccc(-c2ccc(-c3nc4c(C)cccc4[nH]3)s2)c1	46%	19%	3	100% (active)	inactive	inactive	inactive	inactive
